Compounds with a hit are over-represented: about 4.7% of the library has one in this group of screens.
tim10-1 inh: growth inhibitors of tim10-1 mutant yeast; S. cerevisiae tim10-1 ts strain growth, BacTiter-Glo, 24 h; inhibition, % at 20 µM; hit rate 2.2% among 330,000; AID 463190;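 active = inhibition of at least 40%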;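 note: mutant grown at 25 °C; 0% = DMSO wells with yeast and 100% = wells holding no yeast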
TIM10 inh: inhibits growth of TIM10 yeast strain. S. cerevisiae TIM10 strain growth, BacTiter-Glo luminescence, 24 h. inhibition, % at 10 µM. hit rate 1.4% among 330,000. AID 463195;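 active = inhibition of 40% or more at the single tested concentration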;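 note: wild-type TIM10 isogenic control strain grown at permissive 25 °C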
tim23-1 inh: inhibits growth of tim23-1 mutant yeast. S. cerevisiae tim23-1 growth, BacTiter-Glo luminescence, 24 h. inhibition, % at 20 µM. AID 463212. hit rate 1.3% among 330,000;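 active = growth inhibition of the mutant yeast at or above 50%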;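 note: temperature-sensitive mutant grown at 25 °C; plate controls were DMSO-treated mutant yeast for no effect and medium wells lacking yeast for full effect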
ATG4B inh: ATG4B (human) cysteine protease inhibition | ATG4B cleavage of LC3-PLA2, NBD-HPC fluorescence, 1 h | inhibition, % at 8.33 µM | hit rate 0.51% among 340,000; in the data active = inhibition above about 40%
Target sequence (Q9Y4P1 whole entry, looked up): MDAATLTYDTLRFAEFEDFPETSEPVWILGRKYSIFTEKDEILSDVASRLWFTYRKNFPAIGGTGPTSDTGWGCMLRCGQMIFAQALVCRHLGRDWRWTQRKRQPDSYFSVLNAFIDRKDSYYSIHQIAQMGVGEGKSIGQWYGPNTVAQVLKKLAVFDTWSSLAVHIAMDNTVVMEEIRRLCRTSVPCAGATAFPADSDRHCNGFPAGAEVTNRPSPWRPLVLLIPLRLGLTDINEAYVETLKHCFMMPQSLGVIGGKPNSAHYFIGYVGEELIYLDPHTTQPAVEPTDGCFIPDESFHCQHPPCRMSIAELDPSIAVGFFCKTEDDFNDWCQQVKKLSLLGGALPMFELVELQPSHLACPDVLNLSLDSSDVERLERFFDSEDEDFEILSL
SKKanGAS inh: SKKanGAS growth inhibition; S. pyogenes SKKanGAS, kanamycin growth, BacTiter-Glo, 6 h; inhibition, % at 7.5 µM; hit rate 1.3% among 300,000;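 active = mean replicate score, as percent of positive control median, at least 50; inconclusive = mean below 50 but one replicate at or above 50; inactive = mean and every replicate below 50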;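 note: strain carries kanamycin resistance gene driven by streptokinase promoter and grows in 40 µg/ml kanamycin; loss of luminescence reflects streptokinase promoter inhibition or plain growth inhibition; 0% = median of DMSO wells and 100% = positive control at its reference dose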
PfHsp90 yeast 2: reduces growth (ATP signal) of yeast expressing P. falciparum Hsp90 | S. cerevisiae expressing PfHsp90, BacTiter-Glo ATP, 48 h; yeast lacking PDR1 and PDR3 efflux regulators | AID 504621 | inhibition, % at 9.4 µM | hit rate 0.32% among 310,000;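 active = every replicate shows inhibition above about 80%, whatever the replicate mean, limit read from the data; inconclusive = mean inhibition reaches the set limit but some replicate falls short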;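 note: 0% = DMSO neutral controls and 100% = 20 µM radicicol positive controls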
tim10-1 conf: tim10-1 yeast growth inhibition, confirmed; AID 463213; S. cerevisiae tim10-1 ts strain growth, BacTiter-Glo, 24 h; shares compounds with tim10-1 inh; inhibition, % at 20 µM; hit rate 56% among 7,400;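 active = inhibition of yeast growth at or above a set limit in either of two repeat tests at 20 µM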;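 note: tim10-1 mutant grown at permissive 25 °C to find synthetic lethal compounds; 0% = DMSO yeast wells and 100% = medium wells without yeast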
TIM10 conf: TIM10 yeast growth inhibition, confirmed; shares compounds with TIM10 inh; S. cerevisiae tim10 strain growth, BacTiter-Glo luminescence, 24 h; inhibition, % at 10 µM; hit rate 63% among 4,600;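 active = inhibition of yeast growth at or above a set limit in either of two replicates at 10 µM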;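 note: this counterscreen used the strain with wild-type TIM10; 0% = yeast with DMSO and 100% = medium wells lacking yeast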
Numbers without * were called inactive; ? = inconclusive; . = not tested or not shown.

SMILES | tim10-1 inh | TIM10 inh | tim23-1 inh | ATG4B inh | SKKanGAS inh | PfHsp90 yeast 2 | tim10-1 conf | TIM10 conf
CN1CCN(C(=O)CN(Cc2ccccc2)S(C)(=O)=O)CC1 | 22.3 | -13.3 | -6.3 | -17.6 | -1.0 | -17.0 | . | .
Cc1ccc(C(=O)Nc2ccc(N3CCCCC3)cc2)cc1 | -2.5 | -13.5 | -2.9 | -4.5 | . | 13.1 | . | .
CCOc1ccc(C2c3c(oc4ccccc4c3=O)C(=O)N2CCCN2CCOCC2)cc1 (stereo not given) | 13.9 | 0.6 | 5.8 | -12.5 | -12.6 | -0.5 | . | .
O=C(/C=C/c1cccc([N+](=O)[O-])c1)NCc1ccccc1 | 6.3 | 10.7 | 11.5 | 6.7 | 0.5 | 12.3 | . | .
O=C(Nc1cccc([N+](=O)[O-])c1)N1CCCc2ccccc21 | 16.4 | -11.6 | 15.0 | -3.3 | 9.1 | -21.1 | . | .
OCCN1CCN(C2Cc3cc(Cl)ccc3Sc3ccc(Cl)cc32)CC1 (stereo not given) (tested in a mixture with another compound) | 48.5* | 43.5* | 19.6 | -5.7 | 10.8 | -21.0 | 35.5* | 0.9
CCOc1cc(/C=N/n2cnnc2)ccc1OS(=O)(=O)c1ccccc1 | 15.2 | -0.2 | 11.1 | -17.1 | -2.3 | 0.6 | . | .
CCCC(=O)Nc1c(C)n[nH]c1C | 4.5 | -7.7 | 1.8 | -1.2 | 5.2 | 14.6 | . | .
COCCCNC(=O)c1cccc(S(=O)(=O)N2CC3(C)CC2CC(C)(C)C3)c1 (stereo not given) | 22.1 | 2.6 | 10.0 | -5.7 | 14.5 | 3.6 | . | .
O=C(CCCn1cnc([N+](=O)[O-])n1)Nc1ccc(Cl)cc1Cl | 7.4 | 9.7 | 16.4 | -0.2 | -5.1 | -7.2 | . | .
CCOC(=O)c1cnc2cc(-c3ccc(C(C)(C)C)cc3)nn2c1N | 9.5 | 3.8 | 4.6 | -7.6 | 24.5 | -7.3 | . | .
O=S(=O)(Cc1ccccc1)NCCc1ccc(F)cc1 | 2.3 | -2.0 | 12.2 | -2.7 | -1.8 | -8.4 | . | .
O=C(CN1CC[n+]2c(-c3cccs3)csc21)c1ccc(-c2ccccc2)cc1 | 20.1 | 2.6 | -270.9 | -1.2 | 22.2 | -9.8 | . | .
COc1ccc2c(c1OC)CN1CCc3cc4c(cc3[C@@H]1[C@@H]2O)OCO4 | -1.3 | -1.7 | 8.7 | -3.5 | 5.6 | . | . | .
CCC(C(=O)O/N=C(\N)c1ccc(Cl)cc1)c1ccccc1 (stereo not given) | 74.9* | 62.6* | 11.4 | -5.6 | 0.4 | -21.0 | 62.6* | 70.5*
Cc1ccc(C(OCC(O)CNCc2ccc(F)cc2)c2ccccc2)cc1 (stereo not given) | 63.6* | 68.1* | 39.7 | 14.8 | 7.1 | 1.3 | 74.4* | 61.0*
Cc1nn(C(C)(C)C)c(OC(=O)c2ccc(Br)o2)c1Sc1ccccc1 | 41.2* | 40.7* | 43.0 | 2.3 | -2.6 | 9.9 | 36.1* | 36.0*
Cc1cc(NC(=O)C2CC2)ncc1NC(=O)C12CC3CC(CC(C3)C1)C2 | 53.8* | 47.6* | 48.4 | -13.3 | 4.4 | 30.4 | 39.6* | -21.4
O=C(Nn1cnnc1)c1ccc(Br)s1 | 11.1 | 4.1 | 2.8 | -6.1 | -0.1 | -2.6 | . | .
COc1ccc(OCC(=O)Nc2ccc(N3CCN(C(=O)c4ccccc4)CC3)c(Cl)c2)cc1 | 59.9* | 43.9* | 39.7 | -1.0 | 15.2 | 18.6 | 58.2* | 56.8*
Cc1ccc(-n2cccc2C(=S)N=P(N(C)C)(N(C)C)N(C)C)cc1 | 40.7* | 46.5* | 26.2 | -6.0 | 7.1 | 4.5 | 26.0 | 13.6
COc1ccc(C(=O)Cn2c(C(=O)/C=C/c3ccccc3)nc3ccccc32)cc1 | 49.4* | 41.5* | 18.6 | 3.4 | -5.6 | -18.5 | 43.5* | 35.5*
Cc1nn(C)c(C(=O)NC(=S)Nc2ccc([N+](=O)[O-])cc2)c1Cl | 51.6* | 41.1* | 49.5 | 14.2 | 11.3 | 5.8 | 39.7* | 27.8
O=C(C1CC1)N1CCC(C(O)(c2ccccc2)c2ccccc2)CC1 | 27.4 | 6.5 | 19.4 | 0.0 | 2.6 | 6.2 | . | .
O=C1C2C(c3ccccc3)=NN(c3ccccc3)C2C(=O)N1c1ccccc1 (stereo not given) | 59.5* | 59.2* | 47.7 | 23.4 | 107.5* | 2.1 | 49.0* | -18.9
SMILES | tim10-1 inh | TIM10 inh | tim23-1 inh | ATG4B inh | SKKanGAS inh | PfHsp90 yeast 2 | tim10-1 conf | TIM10 conf
CCc1cccc(N=c2c([N+](=O)[O-])nn(-c3ccc4c(c3)OCCO4)n2O)c1 | 48.2* | 57.4* | 46.9 | -4.2 | 8.3 | -37.0 | 31.1* | 41.7*
COc1ccccc1NC(=O)c1nn(C)cc1Br | 9.3 | -9.4 | 19.1 | 3.1 | -6.9 | -7.1 | . | .
COC1=C(c2ccccc2)C(=O)c2ccccc2C1=O | 80.1* | 88.8* | 36.8 | -10.4 | . | ? | 72.0* | 90.5*
CCSC(C)CC1C/C(=N/O)c2c(CC)noc2C1 (stereo not given) | -0.2 | -19.8 | 20.5 | -5.1 | -7.3 | 5.4 | . | .
CC(Oc1ccc(Br)cc1)C(=O)Nc1cc(S(=O)(=O)N2CCOCC2)ccc1N1CCCC1 (stereo not given) | 1.8 | 3.4 | -2.5 | 7.0 | 2.6 | . | . | .
CC(c1nnnn1C(C)(C)C)N(Cc1cccnc1)Cc1ccccc1Cl (stereo not given) | 50.1* | 42.0* | 30.8 | -8.9 | -0.5 | 2.0 | 33.8* | 32.3*
Cc1ccc(C(=O)Nc2ccccc2C(=O)NCc2ccccc2)cc1 | 47.2* | 47.9* | 43.7 | -1.7 | 4.4 | -42.6 | 40.6* | 3.7
COC(=O)CCC(=O)OC1(C)C(=O)C2=CN(C(CO)CO)C(c3ccc(OC)cc3)=CC2=C(Br)C1=O (stereo not given) | -10.5 | 6.8 | -0.6 | . | 2.1 | . | . | .
CCc1ccc(-c2cn(C3CCCCC3)c(=S)[nH]2)cc1 | 44.7* | 53.0* | 45.9 | -1.9 | 17.7 | 3.8 | 46.5* | 56.4*
O=C(Nc1cccc(C(F)(F)F)c1)c1ccc(Cn2cc(Br)cn2)o1 | 42.7* | 41.9* | 45.4 | -16.2 | 8.3 | 2.5 | 34.6* | 43.4*
O=C(CSc1nc2[nH]ncc2c(=O)[nH]1)c1ccc(Cl)cc1 | 6.3 | 0.4 | -10.9 | . | -10.4 | . | . | .
O=C1C=CC(=O)N1CCNc1ncc(C(F)(F)F)cc1Cl | 92.0* | 88.2* | 47.4 | -0.2 | 76.6* | 101.2* | 94.3* | 97.8*
CC(=O)N1CCN(c2nnc(-c3ccccc3)c3ccccc23)CC1 | -46.1 | -30.3 | -58.1 | 1.5 | -2.0 | 18.7 | . | .
O=C1C(=Cc2cccs2)C(=O)c2ccccc21 | 21.6 | 11.1 | 43.9 | -1.9 | -8.4 | 8.1 | . | .
CCOC(=O)C(C(=O)OCC)C(Nc1ccccc1)c1ccccc1 (stereo not given) | 60.8* | 42.8* | 36.7 | -6.3 | -9.4 | -12.4 | 50.4* | -19.3
COn1c(SC(C)C)nc2ccccc2c1=O | 9.9 | -4.0 | 15.1 | 13.5 | 3.1 | -22.0 | . | .
O=S(=O)(NCCNc1ncc(C(F)(F)F)cc1Cl)C(F)(F)F | 54.7* | 44.7* | 46.7 | -7.1 | 1.2 | 8.2 | 45.6* | 13.1
O=C(/C=C/c1cccs1)c1cc(F)ccc1OC(=O)N1CCOCC1 | 52.7* | 53.9* | 47.1 | -2.4 | 2.5 | -11.4 | 54.8* | -26.4

High-throughput results: PubChem BioAssay, several laboratories
